Screens deposited in PubChem BioAssay by The Scripps Research Institute Molecular Screening Center.
Nox1 inh: inhibitors of human NADPH oxidase 1 (Nox1); Q9Y5S8; AID 1792; HT29 cells, luminol chemiluminescence ROS; 16,000 tested, 0.81% active; inhibition, % at 6.7 µM
PME-1 Maybridge: PME-1 (human) inhibition, Maybridge primary screen; Q9Y570; recombinant PME-1, FP-Rh probe fluorescence polarization; inhibition, % at 9 µM; 16,000 tested, 0.5% active; AID 2291; in the data active means inhibition above about 30%
Target sequence (Q9Y570 whole entry, looked up): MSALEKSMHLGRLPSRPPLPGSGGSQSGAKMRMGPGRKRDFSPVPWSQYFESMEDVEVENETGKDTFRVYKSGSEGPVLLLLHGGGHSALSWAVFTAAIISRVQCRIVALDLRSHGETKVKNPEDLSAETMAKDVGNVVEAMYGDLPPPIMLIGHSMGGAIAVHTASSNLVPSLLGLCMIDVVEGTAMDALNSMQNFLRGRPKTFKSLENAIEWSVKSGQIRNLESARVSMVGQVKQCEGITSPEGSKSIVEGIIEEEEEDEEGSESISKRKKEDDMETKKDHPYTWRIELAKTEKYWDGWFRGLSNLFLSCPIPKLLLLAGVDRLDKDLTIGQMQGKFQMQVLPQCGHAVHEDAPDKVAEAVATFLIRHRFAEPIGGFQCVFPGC
luminol inh ctr: quenches luminol chemiluminescence in Nox1 counter-screen; 16,000 tested, 0.4% active; HRP/luminol/H2O2 chemiluminescence counterscreen; inhibition, % at 6.7 µM; further: reference of the scale not given here
KOR antag MB: blocks the human kappa opioid receptor, Maybridge compounds | P41145 | OPRK1 cells, antagonist mode, fluorescence readout | inhibition, % at 9 µM | 16,000 tested, 0.4% active; in the data active means inhibition above about 50%
TLR4 MyD88 blk: TLR4-MyD88 interaction inhibition. O00206. Cell-based TLR4-MyD88 binding inhibition assay. inhibition, % at 10 µM. 16,000 tested, 0.06% active; in the data active means inhibition above about 45%
Active calls of the source: *. Hits are enriched below; roughly 2.1% of the tested compounds scored in any of these assays. Unless noted, no stated cut-off is given here; in the data, active means inhibition above about 75%; inactive means the rest.

What do the screens show for `C=CCn1c(-c2cnn(-c3ccccc3)c2N)n[nH]c1=S`?
Nox1 inh: -2; PME-1 Maybridge: 1; luminol inh ctr: -2; KOR antag MB: -1; TLR4 MyD88 blk: -2

How did NNC(=O)c1cccc2cc[nH]c12 do in these assays?
Nox1 inh: 12; PME-1 Maybridge: 2; luminol inh ctr: -2; KOR antag MB: -12; TLR4 MyD88 blk: -13

What do the screens show for `CC(=O)Oc1ccc(OC(C)=O)c2c1C(=O)c1ccccc1C2=O`?
Nox1 inh: 73; PME-1 Maybridge: 85*; luminol inh ctr: 14; KOR antag MB: 28; TLR4 MyD88 blk: 0

Results for Cc1cc(S(=O)(=O)NNc2ncnc3c2cnn3C)c(C)cc1Cl ?
Nox1 inh: 102*; PME-1 Maybridge: 0; luminol inh ctr: 1; KOR antag MB: 0; TLR4 MyD88 blk: 1

What do the screens show for `CC(C)(C)OC(=O)N[C@@H](Cc1ccccc1)c1n[nH]c(=S)n1CC1CCCO1` (stereo partly drawn)?
Nox1 inh: 14; PME-1 Maybridge: 7; luminol inh ctr: 97*; KOR antag MB: -13; TLR4 MyD88 blk: -3

How did CC(=O)c1ccc(NCN2C(=O)/C(=C\N(C)C)NC2=S)cc1 do in these assays?
Nox1 inh: 100*; PME-1 Maybridge: -2; luminol inh ctr: 10; KOR antag MB: -14; TLR4 MyD88 blk: -2

What do the screens show for `CNC(=O)Cc1csc2ccc(Cl)cc12`?
Nox1 inh: -9; PME-1 Maybridge: 7; luminol inh ctr: -8; KOR antag MB: 8; TLR4 MyD88 blk: 2

What do the screens show for `COC(=O)c1sccc1NS(=O)(=O)c1ccc(C(=O)OC)n1C`?
Nox1 inh: -13; PME-1 Maybridge: 2; luminol inh ctr: 2; KOR antag MB: -2; TLR4 MyD88 blk: -9

How did O=S(=O)(c1ccc2c(c1)OCCCO2)N(Cc1ccccn1)Cc1ccccn1 do in these assays?
Nox1 inh: -23; PME-1 Maybridge: 1; luminol inh ctr: 2; KOR antag MB: 11; TLR4 MyD88 blk: 8

How did O=C(Nc1ccc(C(F)(F)F)cn1)C1CCN(c2nccc(C(F)(F)F)n2)CC1 do in these assays?
Nox1 inh: -5; PME-1 Maybridge: 3; luminol inh ctr: 1; KOR antag MB: 12; TLR4 MyD88 blk: 9

How did O=C(NNc1c([N+](=O)[O-])cc(C(F)(F)F)cc1[N+](=O)[O-])c1ccccc1-n1cccc1 do in these assays?
Nox1 inh: 102*; PME-1 Maybridge: -8; luminol inh ctr: -9; KOR antag MB: -39; TLR4 MyD88 blk: -3

How did CSc1sc(C(=O)NC(=O)Nc2ccc(Cl)cc2)c2c1-c1nocc1CC2 do in these assays?
Nox1 inh: 9; PME-1 Maybridge: 8; luminol inh ctr: -8; KOR antag MB: 68*; TLR4 MyD88 blk: -3

Results for COc1ccc(OS(=O)(=O)c2sc(Br)cc2Br)cc1 ?
Nox1 inh: -32; PME-1 Maybridge: -2; luminol inh ctr: -3; KOR antag MB: 52*; TLR4 MyD88 blk: -14

Results for O=C(CSC1=NCCCCC1)c1cccc([N+](=O)[O-])c1 ?
Nox1 inh: -11; PME-1 Maybridge: -7; luminol inh ctr: 0; KOR antag MB: 35; TLR4 MyD88 blk: -3

What do the screens show for `Cc1cc(/C=N\NC(=O)CCc2ccc(O)cc2)c2c(C)ccc(C(C)C)cc1-2`?
Nox1 inh: -11; PME-1 Maybridge: 49*; luminol inh ctr: -27; KOR antag MB: -17; TLR4 MyD88 blk: -5

How did CCSc1nc(N)cc(=O)[nH]1 do in these assays?
Nox1 inh: 4; PME-1 Maybridge: 6; luminol inh ctr: -3; KOR antag MB: 7; TLR4 MyD88 blk: -3

Results for NNC(=S)Nc1ccc(OC(F)(F)F)cc1 ?
Nox1 inh: 3; PME-1 Maybridge: -2; luminol inh ctr: 27; KOR antag MB: 8; TLR4 MyD88 blk: -1

What do the screens show for `COC(=O)c1cnn(-c2ccccc2)c1/C=N/OC(=O)c1ccc(Cl)cc1`?
Nox1 inh: -13; PME-1 Maybridge: 0; luminol inh ctr: 1; KOR antag MB: -1; TLR4 MyD88 blk: -7

What do the screens show for `O=C(NCCNc1nccc(C(F)(F)F)n1)C1CC1`?
Nox1 inh: 5; PME-1 Maybridge: 96*; luminol inh ctr: -8; KOR antag MB: -1; TLR4 MyD88 blk: 10

How did N#Cc1cccc(C#N)c1Oc1ccc(N)cc1 do in these assays?
Nox1 inh: 8; PME-1 Maybridge: 2; luminol inh ctr: -5; KOR antag MB: 94*; TLR4 MyD88 blk: 0

Results for NC(=O)c1csc(-c2cccnc2)n1 ?
Nox1 inh: 11; PME-1 Maybridge: 8; luminol inh ctr: -8; KOR antag MB: 10; TLR4 MyD88 blk: 0
